# Records with an inconclusive call do not appear. For some of these results: Measured potencies and affinities stand elsewhere. Calls of active or inactive are those of the source. Unless noted, how the calls were made is not given here.
# Columns and labels:
# [1] = molecular target: ATP-dependent translocase ABCB1 (Homo sapiens) (UniProt P08183); experiment: P-glycoprotein substrate transport blockade – cell-based (AID 377; in the data active means fluorescence slope change above about 50%); conditions: MDR1-expressing cells, fluorescent substrate accumulation slope; stronger effect = higher value; concentration not given here
# Sequence of ATP-dependent translocase ABCB1 (Homo sapiens) (P08183 whole entry, looked up): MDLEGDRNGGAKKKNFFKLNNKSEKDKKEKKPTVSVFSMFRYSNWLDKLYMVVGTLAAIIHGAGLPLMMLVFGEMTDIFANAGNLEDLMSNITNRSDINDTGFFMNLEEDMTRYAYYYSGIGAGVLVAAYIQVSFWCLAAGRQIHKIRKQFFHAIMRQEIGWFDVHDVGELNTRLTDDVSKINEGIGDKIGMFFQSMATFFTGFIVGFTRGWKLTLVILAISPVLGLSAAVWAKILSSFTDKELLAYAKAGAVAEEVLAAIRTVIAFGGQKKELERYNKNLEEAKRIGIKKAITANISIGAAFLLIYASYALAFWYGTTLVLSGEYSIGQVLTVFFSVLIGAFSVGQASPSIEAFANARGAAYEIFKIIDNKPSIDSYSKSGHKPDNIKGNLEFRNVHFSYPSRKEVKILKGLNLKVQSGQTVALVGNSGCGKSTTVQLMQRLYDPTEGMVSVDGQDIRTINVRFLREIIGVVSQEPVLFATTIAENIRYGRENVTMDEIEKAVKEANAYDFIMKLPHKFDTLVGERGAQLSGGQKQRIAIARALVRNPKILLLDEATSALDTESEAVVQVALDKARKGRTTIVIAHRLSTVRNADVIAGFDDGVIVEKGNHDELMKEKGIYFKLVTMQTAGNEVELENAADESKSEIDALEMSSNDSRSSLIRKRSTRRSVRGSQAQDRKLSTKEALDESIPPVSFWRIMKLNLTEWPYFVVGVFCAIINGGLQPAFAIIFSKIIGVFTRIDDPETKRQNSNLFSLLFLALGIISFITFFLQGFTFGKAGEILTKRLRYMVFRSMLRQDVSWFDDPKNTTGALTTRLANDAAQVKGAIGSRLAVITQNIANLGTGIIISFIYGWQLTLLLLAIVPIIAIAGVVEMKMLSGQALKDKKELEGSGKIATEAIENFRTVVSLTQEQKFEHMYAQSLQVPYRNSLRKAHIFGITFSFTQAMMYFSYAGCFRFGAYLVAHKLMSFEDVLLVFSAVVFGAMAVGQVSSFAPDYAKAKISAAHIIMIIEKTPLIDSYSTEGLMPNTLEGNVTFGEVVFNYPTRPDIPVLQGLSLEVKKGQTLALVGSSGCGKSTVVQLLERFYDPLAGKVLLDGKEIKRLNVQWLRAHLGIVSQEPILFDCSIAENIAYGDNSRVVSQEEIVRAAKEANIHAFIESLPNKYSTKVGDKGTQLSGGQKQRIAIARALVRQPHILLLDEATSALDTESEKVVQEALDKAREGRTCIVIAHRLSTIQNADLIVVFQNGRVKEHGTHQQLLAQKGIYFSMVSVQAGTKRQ
# [2] = blockers of polyQ-driven CASP3 activation – cell-based (AID 1583); conditions: polyglutamine-induced caspase-3 activation, cell assay; stronger effect = higher value;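 tested at 10 µM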
# [3] = restoration of touch response, mutant HTT neurons – whole organism, C. elegans mechanosensory neurons, N-terminal huntingtin (AID 1599); conditions: C. elegans polyQ-huntingtin mechanosensory neurons, stronger effect = higher value
# [4] = glutamate transport activators, MN-1 cells, MN-1 cell line (AID 1612); conditions: MN-1 motor neuron cells, stronger effect = higher value;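 further: tested at 1 µM final; 0% = mean of DMSO vehicle wells on each plate; positive means more glutamate uptake than control and negative means less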
# [5] = GFP-Q80 aggregate reduction, neuronal-like cells, cell-based, NGF-treated PC12, GFPQ80 (AID 1614); conditions: PC12 NGF-treated GFP-polyQ80 inclusion reduction;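 further: lower means fewer inclusions and 0 means no inclusions at all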
# [6] = 75Q-TubH aggregate inhibition, S. cerevisiae, yeast (AID 1616); conditions: S. cerevisiae 75Q-TubH polyglutamine aggregation suppression; stronger effect = higher value
# [7] = compounds altering circadian rhythm period length – cell-based, LOPAC library, luminescence reporter (AID 2774); conditions: circadian reporter cells, at 7 µM, actives lie on both sides;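 further: values are relative to mean of DMSO wells on each plate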
# [8] = compounds altering viability of human ES cells (AID 493140); conditions: human embryonic stem cell survival screen; stronger effect = higher value;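 further: cells exposed to compounds for four days before counting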
# [9] = system: Hepatitis C virus NS3 helicase; experiment: blockers of NS3h binding to ssDNA – biochemical, fluorescence polarization, LOPAC1280 library, primary screen (AID 687035; in the data active means inhibition above about 37%); conditions: Purified HCV NS3 helicase, Cy5-dT15 ssDNA binding fluorescence polarization; stronger effect = higher value; concentration not given here
# [10] = compounds altering Cy5-DNA-NS3h complex signal – biochemical, LOPAC1280, artefact control for HCV NS3 helicase inhibitor project (AID 687037); conditions: Cy5-DNA-NS3h complex fluorescence interference counterscreen
# [11] = system: Aerobactin synthetase IucA (Klebsiella pneumoniae, hypervirulent); experiment: biochemical IucA inhibition screen of LOPAC library by absorbance (AID 1346212); conditions: IucA enzyme assay, absorbance (OD) readout; stronger effect = lower value;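 tested at 8 µM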;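 further: 100% = no compound wells and 0% = no enzyme wells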
# [12] = blockers of cellular phospholipid synthesis – cell-based, LOPAC library, screen 4, primary screen (AID 1347384); conditions: animal cells, phospholipid biosynthesis inhibition screen; at 10 µM
smiles,measurement,setting,value
Cc1cccc(C)c1NC1=NCCCS1,fluorescence slope change,[1],18% (inactive)
same,inhibition,[2],-1.23%
same,rescue above control,[3],-0.14
same,glutamate uptake change,[4],-9.68%
same,inclusion score,[5],2
same,aggregation suppression score,[6],1.27
same,period change,[7],-0.19 h (inactive)
same,survival,[8],6.75 (inactive)
same,inhibition,[9],-2% (inactive)
same,fluorescence ratio (interference),[10],1 (inactive)
same,remaining activity,[11],121% (inactive)
same,outcome,[12],inactive
O=c1oc2ccccc2c(O)c1Cc1c(O)c2ccccc2oc1=O,fluorescence slope change,[1],-7.2% (inactive)
same,inhibition,[2],3.41%
same,glutamate uptake change,[4],-38%
same,inclusion score,[5],1
same,aggregation suppression score,[6],1.26
same,survival,[8],4.42 (inactive)
CC(C)(C)NCC(O)c1cc(Cl)c(N)c(Cl)c1 (configuration not stated),fluorescence slope change,[1],-2.7% (inactive)
same,inhibition,[2],5.01%
same,rescue above control,[3],-3.16
same,glutamate uptake change,[4],-4.4%
same,inclusion score,[5],2
same,aggregation suppression score,[6],1.64
same,survival,[8],11.5 (inactive)
c1ccc2c(c1)sc1ccccc12,inhibition,[2],11%
same,rescue above control,[3],18.8
same,glutamate uptake change,[4],-0.7%
same,aggregation suppression score,[6],0.0947
Oc1ccc(Cl)cc1,inhibition,[2],-57%
same,rescue above control,[3],0.9
same,glutamate uptake change,[4],4.5%
same,inclusion score,[5],2
same,aggregation suppression score,[6],0.223
CCCCCCCCC(=O)NCc1ccc(O)c(OC)c1,period change,[7],0.08 h (inactive)
CC(=O)[O][Hg][c]1ccccc1,rescue above control,[3],0
same,glutamate uptake change,[4],-17.8%
same,aggregation suppression score,[6],-0.131
C[C@@H]1O[C@@H](O[C@H]2C[C@@H](O)[C@]3(CO)[C@H]4[C@H](O)C[C@]5(C)[C@@H](C6=CC(=O)OC6)CC[C@]5(O)[C@@H]4CC[C@]3(O)C2)[C@H](O)[C@H](O)[C@H]1O,period change,[7],-0.18 h (inactive)
same,survival,[8],1.08 (inactive)
same,inhibition,[9],-4% (inactive)
same,fluorescence ratio (interference),[10],1 (inactive)
same,remaining activity,[11],109% (inactive)
same,outcome,[12],inactive
COc1ccccc1N1CCNCC1,period change,[7],0.075 h (inactive)
same,inhibition,[9],-4% (inactive)
same,fluorescence ratio (interference),[10],0.9 (inactive)
same,remaining activity,[11],96.8% (inactive)
same,outcome,[12],inactive
CNC(C)(C)Cc1ccccc1,fluorescence slope change,[1],29.7% (inactive)
same,inhibition,[2],-8.9%
same,rescue above control,[3],-1.26
same,glutamate uptake change,[4],3.05%
same,inclusion score,[5],2
same,aggregation suppression score,[6],1.35
same,survival,[8],4.83 (inactive)
Clc1ccc(C(OCCN2CCCCC2)c2ccccc2)cc1 (configuration not stated),fluorescence slope change,[1],54.5% (active)
same,inhibition,[2],4.2%
same,glutamate uptake change,[4],29.4%
same,aggregation suppression score,[6],1.4
same,survival,[8],3.58 (inactive)
NCCc1cc(O)c(O)cc1O,inhibition,[2],18.9%
same,rescue above control,[3],-4.94
same,glutamate uptake change,[4],-13.1%
same,aggregation suppression score,[6],1.41
O=[N+]([O-])O[C@H]1CO[C@H]2[C@@H]1OC[C@H]2O[N+](=O)[O-],fluorescence slope change,[1],-12.8% (inactive)
same,inhibition,[2],15%
same,rescue above control,[3],-2.31
same,glutamate uptake change,[4],-15.4%
same,inclusion score,[5],1
same,aggregation suppression score,[6],1.27
same,survival,[8],6 (inactive)
C=C(C)[C@H]1CN[C@H](C(=O)O)[C@H]1CC(=O)O,period change,[7],0.025 h (inactive)
same,inhibition,[9],-3% (inactive)
same,fluorescence ratio (interference),[10],1 (inactive)
same,remaining activity,[11],119% (inactive)
same,outcome,[12],inactive
NC(=O)c1cc([N+](=O)[O-])cc([N+](=O)[O-])c1,inhibition,[2],-15.4%
same,rescue above control,[3],-6.77
same,glutamate uptake change,[4],-3.86%
same,inclusion score,[5],2
same,aggregation suppression score,[6],1.47
